Source: PubChem BioAssay AID1508600 (Functional Genomics Laboratory (NCATS/FGL), 2020)
About 3,700 (7%) of roughly 53,000 sequences were called active. This is one part of a sample in which actives are shown more often than they occur.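 The calls were made as follows: active = gene knockdowns whose robust z-score for IL-1 alpha signal is at least 2 or at most -2, so actives lie on both sides; inactive = the rest.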

experiment: Components of the Cytosolic LPS Sensing Pathway: Gene Identification via Genome-wide siRNA Screen; conditions: RAW264.7 macrophages, IL-1a HTRF, actives lie on both sides, screened at 100 nM (by protocol), cells primed 5 h with Pam3CSK4 first;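 also: robust z of the log signal after scaling to non-targeting control siRNA wells of the plate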
How it was run: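 Cells (RAW264.7, 1×10^4 per well) were transfected with siRNA at 100 nM and cultured 48h at 37 degrees C. Pam3CSK4 was added for 5 hours; LipidA transfection followed for 24 hour. IL-1a was then measured by HTRF.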

| Sequence | z-score |
| --- | --- |
| CGGGACAUUCGUGAUCUUATT against Tmem114 | -2.38 (active) |
| GGACAACCUUUACUUCUCUTT against Rhox9 | -2.78 (active) |
| GGGCAGGGACAUUAGUCAUTT against Zfp106 | 2.88 (active) |
| GGAGGGAAUAUGCAAAUAGTT against Ftdc2 | 2.36 (active) |
| GGUUCAGACAAGCAUCUAGTT against Sbp | -1.04 (inactive) |
| GGCAAAGAUCUUAUGGAGATT against Csf3r | 0.0079 (inactive) |
| GAAUCAGCUGUUCUCUCACTT against Tm2d3 | 2.25 (active) |
| CCUCAUUGAGUUUUGAAGATT against Dtd2 | -0.329 (inactive) |
| GGGCCAACCCAGAAAAACATT against Plekha7 | -0.515 (inactive) |
| GGUCACCAGUACCUAUGGATT against Bricd5 | -2.17 (active) |
| GGUGGAAAAUGGUUGGUUUTT against Mfap3 | -0.493 (inactive) |
| CCUUUCUUGUGUUUACAGGTT against P2ry6 | -0.347 (inactive) |
| GGAAAGAUGAGACCACCCGTT against Stau1 | -0.582 (inactive) |
| CCAUUCAGUCGAUUACAUUTT against Chd9 | 0.204 (inactive) |
| GGAAGAAAAAAAAUCUCCATT against Frmd3 | 0.577 (inactive) |
| GCCAUGUUCUUUGCUCCCATT against Pigl | -1.8 (inactive) |
| CCACACUUCCCUUAUUUAATT against Arpc5 | 1.35 (inactive) |
| GGCUCCAAGUCUACACAACTT against Dnajc6 | 2.82 (active) |
| GGAAUAUUCUCUCAUCACATT against Mmachc | -2.07 (active) |
| GGUAUUACAAGGUCAUAUCTT against Nol12 | -0.357 (inactive) |
| GCUCUCACAGGAUAAGGCUTT against Cryga | -0.126 (inactive) |
| GCAGAAUAGCUGAUGACAGTT against Galnt15 | -0.155 (inactive) |
| GGAUGUGUCAGAAAAGUUATT against Lars2 | 0.641 (inactive) |

| Sequence | z-score |
| --- | --- |
| GCCAAUAGCUCCAGCUUGATT against Olfr668 | 0.534 (inactive) |
| GGCUUGUUUCCAAAAUAGGTT against Rflna | 0.327 (inactive) |
| GGUUAAAAAUGCCAUUAGATT against Olfr1233 | 0.133 (inactive) |
| CGUAUAUCGAUGAAGAUGATT against BC016579 | -1.12 (inactive) |
| GGAGAUUCAGAUCAAAGAGTT against Scyl1 | -0.182 (inactive) |
| CGACUAUAGACUCUUGAAUTT against 1810037I17Rik | 0.573 (inactive) |
| GGGAUUGGGUAUUUUUUAGTT against B4galt1 | -0.432 (inactive) |
| GCCACUUCCUGGAUAAGGATT against Ftl2-ps | -2.88 (active) |
| GGAAUGCUAUCAGAGAAGATT against Zmym5 | -0.0365 (inactive) |
| GCAUGAACUUACCCUAUUATT against Vmn1r197 | -1.25 (inactive) |
| GGAAAAAGAGGCCUCAAAGTT against Nek5 | 1.46 (inactive) |
| GGCACAGCUUGCUGAAGCUTT against Atp11b | -1.76 (inactive) |
| GGUUGACAACACAUCUGCUTT against Ugt2b34 | -0.766 (inactive) |
| GGUCACUUCAUCCAUAGCUTT against Atmin | -1.79 (inactive) |
| GGCUCUGGCCAUAUUUUGGTT against Olfr549 | -1.44 (inactive) |
| GGAGGAGUAUGAAGAGCUGTT against Poc5 | -0.0911 (inactive) |
| UCAACUCAAACUAUGUCGATT against Hoxb4 | -0.172 (inactive) |
| GGGCAUGUGAAGAUGUGCGTT against Map2k3 | -0.272 (inactive) |
| GGGAGGAGAGUGAUUGAGATT against A730013G03Rik | 0.682 (inactive) |
| GGCCGAAGCAUCUUCAAGATT against Wdr24 | 1.88 (inactive) |
| GGGUUUUCAAAGACAAGAUTT against Frmd6 | 1.47 (inactive) |
| GGUUUUAAGCUUGCUUAUGTT against Ucma | 0.4 (inactive) |
| GGUCACAUCGUCCUUACAGTT against Rps6ka4 | -2.05 (active) |

| Sequence | z-score |
| --- | --- |
| CCCUCUGUGGUUAAAGACUTT against Tctex1d2 | -2.88 (active) |
| GCCUCGAUCUGAUCUAGAGTT against Dbx2 | 0.291 (inactive) |
| GGUCAAGCAAGUGUUGGUUTT against Gart | -0.0147 (inactive) |
| GGCGGAGUUCUCAAGACUUTT against Nudt18 | 3.55 (active) |
| GGACUUCAAGGACUUCUACTT against Crtap | 0.112 (inactive) |
| GGAGUGCAGUCACUAUUUGTT against Il2rg | -0.0154 (inactive) |
| CCUAUGAUUCAGCAAUACUTT against Col17a1 | 0.677 (inactive) |
| GAAGUCGGUGGACAAGAACTT against Cebpa | 0.662 (inactive) |
| GGAGAAAAACUGAGCAGCCTT against Chst12 | -1.72 (inactive) |
| GGGAGCUAGCAAAAUCGGATT against Eif4g3 | 0.714 (inactive) |
| CCACAAUCAUUAACAAGCUTT against Arl6 | 0.389 (inactive) |
| GGCUAUUGUGGAGAAGAUCTT against Cblif | -2.07 (active) |
| GAACGUGCAGCUGACAGAGTT against Ppp1ca | -1.03 (inactive) |
| GCUUUAAGUACUUUAACGCTT against Ncr1 | 1.04 (inactive) |
| GGAAGCGUGGAAGUCUACGTT against Kcnj16 | 0.277 (inactive) |
| CCCAUGAACCUUAUUUGAATT against Ino80c | -0.268 (inactive) |
| GGAAAAGUUGCAUUUGGUCTT against Wdr17 | -1.02 (inactive) |
| GGAGAAAUCAAGCAAAGAUTT against Soat1 | -0.0846 (inactive) |
| GGCUGUGGAUCUUCUCUGUTT against Cnksr3 | -1.05 (inactive) |
| GGCAUCUCUCCAAUAACCUTT against Fbxw2 | -1.2 (inactive) |
| GCCGUCUACCCUGAUAACATT against Cp | 0.67 (inactive) |
| GGACCUUCGUGAGAAUUUCTT against Mst1 | 0.521 (inactive) |
| GGAAUUCAAUGACGUGUACTT against Mapk14 | 0.493 (inactive) |
